Only some compounds are listed: those with a hit (about 1.3% of all), similar ones and a draw of the others.
RAD54 inh: inhibitors of human RAD54 branch migration | Q92698 | RAD54 Holliday junction branch migration, FAM/BHQ fluorescence | 360,000 compounds, 0.14% hits | inhibition, % at 10.4 µM;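 active means mean normalized replicate activity at least 40 and at least half of replicates scoring 40 or more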;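 further: 0% = median of neutral control wells and 100% = median of positive control wells; inhibitors cause a drop in the FAM fluorescence signal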
Target sequence (Q92698 whole entry, looked up): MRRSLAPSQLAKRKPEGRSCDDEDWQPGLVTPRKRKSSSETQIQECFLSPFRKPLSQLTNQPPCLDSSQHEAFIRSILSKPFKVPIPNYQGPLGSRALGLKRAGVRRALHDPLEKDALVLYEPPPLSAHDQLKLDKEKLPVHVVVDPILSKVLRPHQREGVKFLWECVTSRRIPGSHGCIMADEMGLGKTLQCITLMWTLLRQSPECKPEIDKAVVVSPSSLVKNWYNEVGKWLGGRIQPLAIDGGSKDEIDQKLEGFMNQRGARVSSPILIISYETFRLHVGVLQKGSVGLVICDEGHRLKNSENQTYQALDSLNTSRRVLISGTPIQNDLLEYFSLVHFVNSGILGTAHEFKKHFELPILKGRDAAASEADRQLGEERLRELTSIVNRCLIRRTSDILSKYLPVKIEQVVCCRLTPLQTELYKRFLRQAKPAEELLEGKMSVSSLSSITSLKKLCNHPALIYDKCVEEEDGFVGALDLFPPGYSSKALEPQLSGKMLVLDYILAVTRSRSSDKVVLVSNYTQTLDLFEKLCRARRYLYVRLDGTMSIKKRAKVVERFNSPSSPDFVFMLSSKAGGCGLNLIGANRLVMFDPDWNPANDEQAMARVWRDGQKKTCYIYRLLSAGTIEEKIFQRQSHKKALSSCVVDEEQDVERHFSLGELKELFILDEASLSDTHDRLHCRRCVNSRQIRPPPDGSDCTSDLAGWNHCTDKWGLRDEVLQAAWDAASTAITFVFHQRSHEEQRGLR
RAD52 anneal inh: blocks human RAD52 DNA annealing | recombinant RAD52 DNA annealing, FRET fluorescence | P43351 | inhibition, % at 18.7 µM | 360,000 compounds, 0.46% hits;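 active means every replicate showing at least 50% inhibition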
UBC13 polyUb: inhibitors of human UBC13 polyubiquitin chain formation | inhibition, % at 20 µM | 330,000 compounds, 0.47% hits | TR-FRET; in the data active means inhibition above about 45%, passing the limit was not always enough
MIN6 prolif: inducers of beta-cell replication in MIN6 cells. proliferation, % at 10 µM. AID 2380. MIN6 cells proliferation, ATPlite luminescence, 48 h; cells starved in 0.2% serum; 100% = growth in 10% serum. 330,000 compounds, 0.29% hits;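 active means compounds whose signal lies at least 3.5 SD above the mean of all wells on their plate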;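 further: 0% = DMSO-treated cells in low-serum medium and 100% = 10% serum control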
PREPL inh: human PREPL enzyme inhibition; 320,000 compounds, 0.68% hits; inhibition, % at 5.96 µM; Q4J6C6; recombinant PREPL, fluorescence polarization activity-based probe; in the data active means inhibition above about 43%;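 further: 0% = enzyme with DMSO and 100% = wells lacking enzyme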
DNA FID counter: fluorescent intercalator displacement, NS3 helicase counter-screen; DNA fluorescent intercalator displacement, fluorescence; inhibition, % at 7.9 µM; 290,000 compounds, 0.17% hits; AID 1845; in the data active means inhibition above about 37%;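 further: 0% = vehicle and 100% = reference compound; higher means more ethidium bromide displaced from hairpin DNA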
Casp3 UBC13 ctr: inhibits human caspase-3 in UBC13 counter-screen; shares compounds with UBC13 polyUb; Recombinant caspase-3, Caspase-Glo 3/7 luminescence, 60 min; inhibition, % at 20 µM; 1,400 compounds, 4% hits;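 active means mean inhibition across replicates above about 26%, limit read from the data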;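 further: plate controls were DMSO with caspase-3 for no effect and DMSO wells lacking enzyme for full effect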
UBC13 confirm: confirmation of human UBC13 polyubiquitin inhibitors. AID 488859. 1,400 compounds, 68% hits. UBC13 polyubiquitination, TR-FRET, biochemical. shares compounds with UBC13 polyUb. inhibition, % at 10 µM; in the data active means inhibition above about 45%
An asterisk follows results filed as active; i = inactive; . = not tested or not shown.

SMILES	RAD54 inh	RAD52 anneal inh	UBC13 polyUb	MIN6 prolif	PREPL inh	DNA FID counter	Casp3 UBC13 ctr	UBC13 confirm
Cc1ccc(-n2nc3c4c(cccc4c2=O)-c2ccccc2-3)cc1	-2	.	46*	-3	4	3	8	39
NC(N)=N/N=C/c1ccc2cccc(OCc3ccccc3)c2n1	.	37	50*	-4	-35	11	-1	41
CCc1ccc(Nc2n[n+](-c3ccccc3)c(-c3ccc(OCc4ccccc4)cc3)s2)cc1	-14	31	-35	-8	36	7	.	.
CCC(=O)N(C)C[C@H]1Oc2ncc(C#CCC(C)C)cc2C(=O)N([C@@H](C)CO)C[C@@H]1C	-39	5	.	.	.	.	.	.
CO[C@H]1CN(C)C(=O)c2ccc(NC(C)=O)cc2OC[C@H](C)N(C(=O)c2ccncc2)C[C@H]1C	-1	5	.	.	.	.	.	.
CN(C)CCCN(C(=O)c1ccc(S(=O)(=O)N2CCc3ccccc3C2)cc1)c1nc2ccc(F)cc2s1	5	-1	55*	-7	4	41*	6	99*
c1cc2c(cc1C1CCCCC1)c1c3n2CCCNC3CCC1 (stereo not given)	.	.	64*	-5	35	22	2	72*
CCOC(=O)c1cnc(-n2nc(C)cc2C)nc1Nc1ccccc1OC	.	.	.	.	.	-4	.	.
CCCCOC(=O)C[N+](C)(C)CCOC1CC2CCC1(C)C2(C)C (stereo not given)	12	22	27	-5	4	23	.	.
CCc1ccc(N(C(=O)c2snc(C(N)=O)c2N)C(C(=O)NC2CCCC2)c2ccco2)cc1 (stereo not given)	-12	2	63*	-4	5	-37	0	67*
CC(C)c1ccc(OCC(=O)NNC(=S)NC(=O)C2CC2)cc1	7	-7	62*	0	-2	-27	-1	99*
CN1CCN(C(=O)C[C@@H]2CC[C@@H]3[C@H](COC[C@H](O)CN3C(=O)Nc3ccc(F)cc3)O2)CC1	3	3	.	.	.	.	.	.
O=S(=O)(Nc1nc2ccccc2[nH]1)c1ccccc1	3	.	32	0	-2	2	.	.
CCN(CC)CCOc1ccc(/C(=C(\Cl)c2ccccc2)c2ccccc2)cc1	15	27	74*	-8	-2	.	-2	81*
CO[C@H]1CN(C)C(=O)c2ccc(NC(=O)c3cccc(F)c3)cc2OC[C@H](C)N(C)C[C@@H]1C	.	6	.	.	.	.	.	.
Cc1ccc(S(=O)(=O)NNC(=O)C(O)(c2ccccc2)c2ccccc2)cc1	-10	-13	4	0	6	-13	.	.
O=C1c2cccc3cccc(c23)C(=O)N1CCN1CCN(CC(O)COCc2ccc(Cl)cc2)CC1 (stereo not given)	.	.	98*	-6	-2	12	-4	108*
O=C(Nc1ccc(Cl)c(C(F)(F)F)c1)NC1CC2CCCC(C1)N2Cc1ccccc1 (stereo not given)	.	9	46*	-5	11	18	-5	63*
COc1ccc(OCC(O)CNC(C)c2ccccc2)cc1 (stereo not given)	1	4	5	1	8	2	.	.
O=C(COc1ccc(Cc2ccccc2)cc1)c1ccc(F)cc1	-2	-14	45*	0	-5	-13	49*	8
CCCC[n+]1ccn(-c2nc3ccccc3nc2[N-]S(=O)(=O)c2ccccc2)c1	-16	3	6	2	-4	-11	.	.
O=C(c1ccc(F)cc1)c1cnc(Nc2ccccc2)s1	.	-27	-6	-4	16	-2	.	.
COc1ccccc1C(c1nnnn1CS(=O)(=O)c1ccc(C)cc1)N1CCSCC1 (stereo not given)	2	.	0	-2	-1	6	.	.
CC(C)NC(=O)N(C)C[C@@H]1Oc2c(NC(=O)c3cnccn3)cccc2C(=O)N([C@@H](C)CO)C[C@H]1C	-8	5	.	.	.	.	.	.
COc1ccc(-c2cc3ccccc3s2)cc1[C@H]1[C@H]2C=CC[C@@H](C)[C@@H]2C(=O)N1Cc1ccccc1	-1	-98	48*	-6	21	.	60*	34
SMILES	RAD54 inh	RAD52 anneal inh	UBC13 polyUb	MIN6 prolif	PREPL inh	DNA FID counter	Casp3 UBC13 ctr	UBC13 confirm
Cc1c(CCOC(=O)CC23CC4CC(CC(C4)C2)C3)sc[n+]1CC(=O)c1ccccc1	.	42	47*	-7	28	7	-3	52*
COc1ccccc1N1CCN(C(=S)Nc2ccc3nc(N4CCOCC4)cc(C)c3c2)CC1	.	.	0	-5	17	-4	.	.
Cc1noc(C)c1S(=O)(=O)Nc1ccc2c(c1)C(=O)N([C@@H](C)CO)C[C@@H](C)[C@H](CN(C)C(=O)c1ccccc1)OCCCC[C@H](C)O2	-6	19	.	.	.	.	.	.
Oc1ccc(C[C@H]2CNCCN2CCCCC2CCCCC2)cc1	-5	.	58*	-8	1	.	-4	26
C[C@H]1CN([C@@H](C)CO)S(=O)(=O)c2ccc(C#CC3CC3)cc2O[C@@H]1CN(C)C	-12	-1	.	.	.	.	.	.
Oc1[nH]c2ccc(Br)cc2c1N=NC(=S)NCC1CCCO1 (stereo not given)	-3	-36	79*	-6	17	0	3	97*
Nc1nc(Nc2ccccc2)sc1C(=O)c1ccccc1	-4	-3	4	-2	27	-12	.	.
Cc1ccccc1CN1CCC(CNC(=O)C2CCCN(c3ncnc4c3nc3n4CCCCC3)C2)CC1 (stereo not given)	0	-5	72*	-1	28	29	1	90*
Cc1cc(NC(=O)CCC(=O)N(Cc2ccco2)C(C)(C)C(=O)NC2CCCCC2)no1	.	.	-3	0	4	-37	.	.
Cc1c(Br)c(C(=O)NNC(=O)c2ccc(C(C)(C)C)cc2)nn1C	.	5	56*	0	1	-15	0	57*

Screening data deposited in PubChem by several laboratories.
